High-throughput results as filed in PubChem BioAssay.
Tg IFNy HTS: inhibitors of Toxoplasma gondii growth with IFN-gamma; activity change, negative = inhibition, % (test concentration not listed); 69,000 compounds, 3.8% hits; Toxoplasma gondii growth in IFN-gamma-treated host cells; hits give low values; AID 1259416; in the data active = activity change below about -70%, passing the limit was not always enough;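 note: host cells are HeLa cells infected with Toxoplasma gondii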
* hit, by the source's call; ! = repeats disagree. This is one part of a sample in which hits are shown more often than they occur.

SMILES	Tg IFNy HTS
FC(F)(F)c1cccc(N2CCN(c3nc(-c4ccc(Cl)cc4)nc4ccccc34)CC2)c1	-22.2
Cc1c(C(=O)N2CC(C)CC(C)C2)oc2ccc3c(c12)C(=O)CC1(CCCCCC1)O3 (centres undefined)	-99.3*
CCOC(=O)c1cnc2ccc(C(=O)OC)cc2c1Nc1ccc(C(=O)O)cc1	-46.9
Cc1csc(-c2sc3ccccc3c2O)n1	-27.5
Cc1nc2ccc(S(=O)(=O)N3CCc4c(nc[nH]c4=O)C3)cc2s1	43.3
O=C(CCC(=O)c1cccs1)c1cccs1	239.6
Cc1c(C(=O)N2CCC(C)CC2)oc2ccc3c(c12)C(=O)CC1(CCCCCC1)O3	-110.4*
Cc1cc(C)c(S(=O)(=O)Nc2cccc(C(F)(F)F)c2)c(C)c1	7.3
Cc1cc(C)cc(S(=O)(=O)N2CCC3(CC2)NCCN=C3NCc2ccc(C(F)(F)F)cc2)c1	-51.9
Cc1ncc(C(=O)N2CCC(c3cc4nc(C(C)C)cc(C(F)(F)F)n4n3)CC2)c(C)n1	-2.8
CC(=O)N1CC2(CCN(C(=O)c3ccc[nH]3)CC2)CC1C(=O)O (centres undefined)	18.0
CCOc1ccc(-c2nc(Cn3nnc(C(=O)Nc4ccc(C)cc4C)c3C)c(C)o2)cc1OC	-34.4
Cc1ccc(-c2nc(C(=O)N3CCCCC3c3cccnc3)c3n2CCCCC3)cc1 (centres undefined)	104.9
CCN(CC)CC1CN(c2ncccn2)Cc2nccn2C1 (centres undefined)	15.0
C=CCNc1ccccc1C(=O)NCCNC(C)=O	4.3
Cc1onc(-c2c(F)cccc2Cl)c1C(=O)ON=C1C2CC3CC(C2)CC1C3	-85.5*
CCOCc1cc(-c2nccn2-c2cccnc2)ccc1OC	-3.1
Cc1cccc(-c2ccc([C@@H]3[C@@H](CO)N4C(=O)CN(C(=O)c5ccc6c(c5)OCO6)C[C@H]34)cc2)c1	-43.3
COc1ccc(C(=O)c2sc(=S)n(-c3ccccc3)c2N)cc1	325.3
COc1ccc(CN2CCCCCC2)cc1OCC(O)CN1CCCCCCC1 (centres undefined)	-30.8
Cc1cccc(NC(=O)CN2C(=O)CCc3cc(S(=O)(=O)N4CCCCC4C)ccc32)c1C (centres undefined)	30.2
O=Nc1c(-c2c(O)[nH]c3ccccc23)[nH]c2ccccc12	-84.5*
COc1ccc(C(=O)N(Cc2cccc(OC)c2)C2(C(=O)NCc3ccccc3)CCN(C(C)=O)CC2)cc1	-83.4*
C[C@]12CCC(=O)C=C1[C@@H]1C[C@@H]1[C@H]1[C@@H]3[C@@H]4C[C@@H]4[C@@]4(CCC(=O)O4)[C@@]3(C)CC[C@@H]12	-85.0*
Cc1oc(-c2ccc(NC(=O)c3cccc(C#N)c3)cc2)nc1Cn1cccn1	21.0
SMILES	Tg IFNy HTS
O=C(C1CCC1)N1CC[C@H]2CN(Cc3ccc(Cl)cc3)S(=O)(=O)[C@@H]2CC1	-46.6
Cc1cc(C2CCC2)nc(N(C)Cc2cnccn2)n1	-3.0
Cc1ccccc1N1CC2(CCN(C(=O)Cc3ccc(F)cc3)C2)CC1=O (centres undefined)	-4.1
O=C(Cn1c(=O)cc(C(=O)N2CCOCC2)c2ccccc21)Nc1ccccc1F	7.6
COc1cccc(-c2nc3c(s2)CN(S(=O)(=O)c2ccc(C)cc2)CC3)c1	-53.6
CCO[C@H]1CN(C(=O)N2CCCC2)[C@H]2CCCO[C@@H]12	-96.2*
CN1CCN(S(=O)(=O)c2ccc(C(=O)NC3CCCCC3)cc2)CC1	-5.7
COc1ccc(S(=O)(=O)Nc2ccc3c(c2)C(=O)N([C@H](C)CO)C[C@H](C)[C@@H](CN(C)Cc2ccc(C(F)(F)F)cc2)OCCCC[C@H](C)O3)cc1	6.1
Cc1ccc(Nc2nc(C(=O)Nc3cccc(Cl)c3)nc3ccccc23)cc1	5.2
CCCc1nnc2sc(CCc3ccccc3)nn12	-13.2
CCc1ccccc1NC(=O)N1CCC(c2nc(C(=O)N3CCOCC3)c(C)o2)CC1	9.2
O=C(Cn1ncc2c(N3CCN(c4ccccn4)CC3)ncnc21)NCc1ccco1	-97.0*
Fc1ccc(-c2nnc(-c3nc(NCc4ccco4)c4ccccc4n3)o2)cc1	-85.6*
CC(CN1CCc2ccccc2C1)NC(=O)c1cn(Cc2ccccc2F)nn1 (centres undefined)	-2.8
COc1ccccc1-c1ccc2c(c1)[C@H]1[C@H](CCN1C(=O)C1CCC1)[C@@H](CO)N2	-76.3*
Cc1nc(N2CCC(C(=O)N3CCc4ccccc4C3)CC2)nc2cc(S(C)(=O)=O)ccc12	-12.0
CN1C(COCC2CC2)CCC12CCN(C(=O)CS(C)(=O)=O)CC2 (centres undefined)	5.2
COc1ccc(C(=O)NCCn2nc(-c3nccs3)cc2-c2cccs2)cc1	-66.4
Brc1ccc(Nc2c3ccccc3nc3ccccc23)cc1	-92.4*
c1ccc(-n2ncc3c(NC4CCCCCCCCCCC4)ncnc32)cc1	30.1
CC(c1ccc(-c2ccc3c(c2)OCO3)cc1)N1CCOCC1 (centres undefined)	89.9
COc1ccccc1-c1ccc2c(c1)[C@H]1[C@H](CCN1Cc1ccccc1F)[C@@H](CO)N2	-56.2
COc1ccc(-c2nc(NCCCN3CCCC(C)C3)c3ccccc3n2)cc1 (centres undefined)	-46.7
